Assay results taken from PubChem BioAssay (Tox21).
“And” between values parts separate entries of the source, which are not always exact repeats. Equal entries are not always repeated. Records with an inconclusive call do not appear. A number with no mark means an inactive call. The source made the active and inactive calls. Calls follow the shape of the dose curve; as a rule, active = well fitted cell-killing curve with a large enough effect in the repeat runs; inconclusive = weak or mixed curves, or effect the other way; inactive = flat fitted curve, though single readings scatter.

Test: cAMP Responsive Elements (CRE) small molecule agonists, cell-based qHTS assay: qHTS cell viability counter screen (AID 2060914); also: nearly all actives have a fitted effect of over 50% in size
Conditions: CRE-bla HEK293T viability, CellTiter-Glo luminescence, 5 h; series mostly up to 92.4 µM; activity change, negative = cytotoxicity: at the top concentration
In short: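 Cells are seeded and incubated 18 h, treated with compounds in DMSO for 3 h, read for the bla reporter, then given CellTiter-Glo; luminescence is measured after 30 min at room temperature.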
% is scaled to controls: 0 for no effect and ±100 for the full control effect; potency is read from the fitted curve at half-maximal effect.

Structure (SMILES)	activity change, negative = cytotoxicity	Potency
CC(C=O)Cc1ccc(C(C)C)cc1 (stereo not given)	8.09%	–
CN[C@H]1CC[C@@H](c2ccc(Cl)c(Cl)c2)c2ccccc21	4.55% [at 42.5 µM]	–
CC1CCCC(=O)C1=O (stereo not given)	10.2%	–
CCCCCCCCCCCCCCCCN	-1.17% [at 42.5 µM]	–
O=C(N[C@@H](c1ccccc1)[C@@H]1CCCCN1)c1cccc(C(F)(F)F)c1Cl	0.319%	–
CC(C)=CCC[C@H](C)CCO	12.8%	–
CNCCC(Oc1ccc(C(F)(F)F)cc1)c1ccccc1 (stereo not given)	-5.52% [at 42.5 µM]	–
CC(C)(C)C(=O)OCOC(=O)[C@@H]1N2C(=O)[C@@H](NC(=O)[C@H](N)c3ccccc3)[C@H]2SC1(C)C	5.6% [at 42.5 µM]	–
O=C(O)c1cccc(Oc2ccccc2)c1	-0.397%	–
C=C(C)C(=O)OC1CC(C)CC(C)(C)C1 (stereo not given)	2.5%	–
O=C(Nc1ccc(Oc2ccc(Cl)cc2)c(Cl)c1)c1cc(I)cc(I)c1O	-8.99% [at 42.5 µM]	–
CCOC(=O)C1=C[C@]2(CC)CCCN3CCc4c(n1c1ccccc41)[C@@H]32	-1.48% [at 42.5 µM]	–
COc1cccc(CCc2ccccc2OCC(CN(C)C)OC(=O)CCC(=O)O)c1 (stereo not given)	2.53% [at 42.5 µM]	–
O=C1Cc2ccccc2N1c1c(Cl)cccc1Cl	0.902%	–
CC(C)=CCC/C(C)=C/C=O	–	inactive
CCCCCCCC(=O)Oc1c(Br)cc(C#N)cc1Br	-16%	–
c1ccc2c(c1)CCCC2C1=NCCN1 (stereo not given)	7.4% [at 42.5 µM]	–
Cc1ccc(O)c(O)c1	8.62%	–
NC(=O)c1ccc(N)cc1	-4.03%	–
O=[N+]([O-])c1ccc(Oc2ccc([N+](=O)[O-])cc2)cc1	0.522%	–

Structure (SMILES)	activity change, negative = cytotoxicity	Potency
C=C(C)C(=O)OCCCCCCCCCCCCC	-0.415%	–
CCc1ccc(CC)cc1	0.237%	–
CCN1CCC[C@H]1CNC(=O)c1cc(S(N)(=O)=O)ccc1OC	10.7% [at 42.5 µM]	–
c1ccc(C(O[C@@H]2CCCN(CCc3ccc4c(c3)OCO4)C2)c2ccccc2)cc1	-17%	–
CC(C)CC(O)CC(C)C	-2.87%	–
CN1CCCCC1CCN1c2ccccc2Sc2ccc(S(C)=O)cc21 (stereo not given)	10.8% [at 42.5 µM]	–
O=C(O)C(=O)Cc1ccccc1	13.2%	–
OCC(CO)(CBr)CBr	–	inactive
Nc1ccccc1S(=O)(=O)c1ccccc1	-0.0683%	–
CCCC[P+](CCCC)(CCCC)CCCC	–	inactive
C[C@@H]1CCC[C@H](C)N1CCCC(O)(c1ccccc1)c1ccccn1 (stereo not given in full)	0.246% [at 42.5 µM]	–
Cc1cccc(C)c1NC(=O)CN1CCN(CCCC(c2ccc(F)cc2)c2ccc(F)cc2)CC1	-0.415% [at 42.5 µM]	–
CCOC(OCC)OCC	0.558%	–
Oc1ccc(-c2ccccc2)c(Cl)c1	-21.1%	–
CCOC(=O)CN1CCCC1=O	2.81% [at 42.5 µM]	–
COc1ccccc1OCCNCC(O)COc1cccc2[nH]c3ccccc3c12 (stereo not given)	-4.08% [at 42.5 µM]	–
CC1=CC[C@H]2C[C@@H]1C2(C)C	–	inactive
O=S(=O)(O)c1ccc2nc(-c3ccccc3)[nH]c2c1	–	29.1 µM (active) and 21.1 µM (active)
CC(C)COC(=O)c1ccccc1O	15.2%	–
CCC(C)C(=O)OC (stereo not given)	0.245%	–
